Rpn11 block: Rpn11 (human) deubiquitinase inhibition; human 26S proteasome, Ub4-pepOG fluorescence polarization; 20S core pre-blocked with epoxomicin; AID 588493; 0.59% of 360,000 active; O00487; inhibition, % at 20 µM;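 active = inhibition at 20 µM, scaled to each plate's controls, above about 33%, limit read from the data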
NR3A LBD binder: modulates the human NR3A ligand-binding domain. NR3A LBD differential scanning fluorimetry, Tm shift; 0% = protein alone, 100% = glycine-bound protein. Tm shift relative to glycine control, % at 25 µM. 2.5% of 340,000 active;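 active = melting temperature shift of at least 10% of the positive control shift, at one fixed dose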
dFosB act: activators of mouse delta FosB homodimer; P13346; purified delta FosB, TAMRA-CDK5 oligo fluorescence polarization; percent of positive-control signal above neutral wells; activation, % at 25 µM; 0.99% of 340,000 active; AID 493131;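 active = mean activation above about 17%, with every replicate also reaching it, limit read from the data, passing the limit was not always enough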
Target sequence (P13346 whole entry, looked up): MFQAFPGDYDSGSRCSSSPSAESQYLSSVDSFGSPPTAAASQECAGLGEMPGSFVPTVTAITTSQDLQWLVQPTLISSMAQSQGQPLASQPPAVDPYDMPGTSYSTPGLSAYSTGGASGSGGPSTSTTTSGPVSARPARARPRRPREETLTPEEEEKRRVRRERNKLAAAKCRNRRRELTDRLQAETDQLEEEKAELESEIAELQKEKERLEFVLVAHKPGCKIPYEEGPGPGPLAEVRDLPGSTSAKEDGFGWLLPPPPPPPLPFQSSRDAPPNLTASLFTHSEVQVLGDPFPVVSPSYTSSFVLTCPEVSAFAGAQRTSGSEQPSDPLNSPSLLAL
TPT1 inhibitor: C. albicans TPT1 enzyme inhibition. recombinant caTPT1, FP RNA substrate dephosphorylation. inhibition, % at 5 µM. 0.81% of 300,000 active. AID 1962;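 active = inhibition above the mean of all tested compounds plus 3 SD, set per screening campaign, cut at about 24% in these data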
ZTA counter: blocks Epstein-Barr virus ZTA, an EBNA-1 counter-screen. 0.15% of 320,000 active. ZTA-DNA binding, fluorescence polarization. P03206. AID 2234. inhibition, % at 11 µM; in the data active = inhibition above about 33%
EBNA-1 inhibitor: blocks EBNA-1 binding to DNA. EBNA-1 DNA binding, fluorescence polarization. inhibition, % at 14.8 µM. 0.34% of 300,000 active. AID 1950; in the data active = inhibition above about 28%
Large screens that a line does not name were inactive. An excerpt weighted towards active compounds, which were near 4.5% of everything screened.

O=C(Nc1ccc2c(c1)oc1ccccc12)c1cccnc1	NR3A LBD binder 17
COc1cc(/C=N/NC(=O)c2ccncc2)ccc1OC(=O)c1ccccc1Cl	none
CC(=O)Nc1ccc(NC(=O)CSc2ncc(C(=O)Nc3ccccc3)c(=O)n2C)cc1	none
CCOC(=O)c1ccc(N2C(=O)c3n[nH]c(-c4ccco4)c3C2c2ccc([N+](=O)[O-])cc2)cc1 (stereo not given)	NR3A LBD binder 27
Brc1ccc(OCc2ccccc2)c(CNCc2ccncc2)c1	NR3A LBD binder 11.2
CC(=O)c1ccc(NC(=O)Nc2ccc3c(c2)N(C)C(=O)CS3)cc1	NR3A LBD binder 19
Cc1ccc(N2C(=O)C3C(C2=O)C2C=CC3C23CC3)c([N+](=O)[O-])c1 (stereo not given)	none
CC(C)CCCC(C)NC(=O)c1cc(S(=O)(=O)N2CCCCC2)ccc1N1CCOCC1 (stereo not given)	none (no result: TPT1 inhibitor, EBNA-1 inhibitor)
CCOC(=O)C1(CCCc2ccccc2)CCN(Cc2ccn[nH]2)CC1	none
COc1ccc(C(=O)/C=C/c2ccccc2C(F)(F)F)cc1	none
COc1ccc(N2C(=O)CSC2c2ccc([N+](=O)[O-])cc2)cc1 (stereo not given)	none
COc1ccc2nc(NC(=O)c3sc4nc(C)cc(C)c4c3N)sc2c1	NR3A LBD binder 27.8
O=C(Nc1cccc(NC(=O)c2ccc(-c3cccc(Br)c3)o2)c1)c1ccco1	NR3A LBD binder 13
O=c1c2ccccc2[nH]c2ccc(F)cc12	NR3A LBD binder 11
CCn1c(=O)n(CC(=O)NCc2ccco2)c(=O)c2ccccc21	NR3A LBD binder 11.0
CCC(C)[C@@H](NC(=O)OC(C)(C)C)c1nnc(S(=O)(=O)Cc2cccc(C)c2)o1 (stereo not given in full)	NR3A LBD binder 12 (no result: TPT1 inhibitor, ZTA counter, EBNA-1 inhibitor)
Cc1nnc(SCC(=O)Nc2ccccc2F)n1Cc1ccco1	none
O=C(c1cc(-c2cccs2)on1)N1CCN(c2ccc(F)cc2)CC1	NR3A LBD binder 13
Cc1sc2nc(CN3CCCC3)nc(N3CCN(S(=O)(=O)c4ccccc4)CC3)c2c1C	dFosB act 42 (no result: TPT1 inhibitor, EBNA-1 inhibitor)
COc1ccc(CCNCC(=O)Nc2ccc(C(=O)N3CCCCC3)cc2)cc1	NR3A LBD binder 20
CCc1nnc(NC(=O)c2ccc(-c3cc(C(F)(F)F)ccc3Cl)o2)s1	none
Nn1cnc2c(c1=O)C1(CCCCC1)Cc1ccccc1-2	none
Cc1ccccc1OCC(=O)OCC(=O)c1ccc(OCc2ccccc2)cc1	NR3A LBD binder 25
NC(=O)COC(=O)c1cccc(NS(=O)(=O)/C=C/c2ccccc2)c1	NR3A LBD binder 12
N#Cc1ccc(NC(=O)Nc2ccc(Cl)cc2)cc1	NR3A LBD binder 34
Clc1nssc1=Nc1ccc(Br)cc1	none (no result: TPT1 inhibitor, ZTA counter, EBNA-1 inhibitor)
Cc1ccc(C(=O)N(Cc2cccnc2)Cc2cc3cc(C)ccc3n3nnnc23)cc1	none
O=C(NCCCCc1ccccc1)c1cccc(NC(=O)c2ccccc2)c1	none (no result: TPT1 inhibitor, ZTA counter, EBNA-1 inhibitor)
CCN1C(=O)N[C@@H](CCc2ccccc2)[C@H](C(=O)OC)[C@H]1C	none
COc1ccc(OC)c(NC(=O)c2cc3oc4ccccc4c3cc2O)c1	NR3A LBD binder 130.0
COc1ccc(CNC(=O)Nc2cccc(Cl)c2)cc1	dFosB act 24 (no result: TPT1 inhibitor, ZTA counter, EBNA-1 inhibitor)
Cc1ccc(C)c(-c2cc(C(=O)Nc3cccnc3)c3ccccc3n2)c1	NR3A LBD binder 11
CCCCOC(=O)C1CN(c2ccccc2)N=C1C(=O)OCC (stereo not given)	NR3A LBD binder 15
O=C(NNC(=S)Nc1cccc(C(F)(F)F)c1)c1ccc(Cl)cc1Cl	NR3A LBD binder 20
COc1ccccc1C(=O)Nc1ccnn1C1CCN(C/C=C/c2ccccc2)CC1	NR3A LBD binder 13
COc1ccc(C(=O)Nc2ccc(N3CCCCCC3)cc2)cc1S(=O)(=O)N1CCOCC1	none (no result: TPT1 inhibitor, EBNA-1 inhibitor)
O=C(CSc1ncn(-c2ccccc2)n1)Nc1nc2ccccc2s1	NR3A LBD binder 21.9
Cc1cc(OCC(=O)NCc2ccccn2)c2c(C)c(Cc3ccccc3)c(=O)oc2c1	none
Cc1cc(C)c(C#N)c(SCC(=O)Nc2cc(C)on2)n1	none (no result: TPT1 inhibitor, ZTA counter, EBNA-1 inhibitor)
O=C(COc1ccccc1[N+](=O)[O-])Nc1ccc2oc(=O)ccc2c1	none
Cc1ccc(NC(=O)Nc2ccc3c(c2)OCO3)c(Br)c1	NR3A LBD binder 19
Cc1cc(C(=O)N2CCCc3ccccc32)ccc1[N+](=O)[O-]	none
CCCCC(=O)NS(=O)(=O)c1ccc(NS(C)(=O)=O)cc1	none
COC(=O)c1cnn(-c2ccc(C)c(C)c2)c1-n1cccc1	NR3A LBD binder 11
CC(=O)c1ccc(S(=O)(=O)N2CCN(C(C)C(=O)N(C)Cc3ccccc3)CC2)cc1 (stereo not given)	none (no result: TPT1 inhibitor, ZTA counter, EBNA-1 inhibitor)

Assay outcomes: PubChem BioAssay, several laboratories
